Experimental data published in PubChem BioAssay AID1159580 (chemical genetic matrix, 2015).
“And” between values parts separate entries of the source, which are not always exact repeats. Identical values can stand only once. About 2,000 (36%) of roughly 5,500 compounds were called active. Roughly 18% stayed inconclusive and do not appear here. No stated cut-off is given here; in the data, active means normalized growth mostly below about 0.91 (no sharp cut-off); inconclusive means no clear call, values can overlap the other calls; inactive means mostly above about 0.92. Some of the results follow. *1 amine or outer side, *2 acyl side, *3 side chain or, on linkers, in order; H or OH if unused. Where a SMILES comes first, the peptide text is derived from it. Bridges are numbered along the chain shown (N, C = ends). [ ]: non-standard residue; d: D form. The star is where a group is joined. ξ: configuration not given here. ΔAla(E,3-NHCONH2) = NC(=O)N/C=C(/N)C(=O)O; X2 = NC1=NCCC(C(N[*:1])C(=O)[*:2])N1; ξβ3hOrn = NCCCC(N)CC(=O)*; Dap = NC[CH](N)C(=O)O

Test: chemical genetic growth profiling, strain panel (AID 1159580);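 further: tested at 20 µM; growth read once vehicle control cultures reached saturation at 30 °C; 1 = growth at the plate median or of vehicle wells; lower values mean less growth of the strain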
Settings: S. cerevisiae deletion strains, growth OD

Measured: normalized growth

NCCCC(N)CC(=O)NCC1NC(=O)C(CO)NC(=O)C(N)CNC(=O)C(C2CCN=C(N)N2)NC(=O)/C(=C\NC(N)=O)NC1=O (stereo not drawn) (H-[Dap]S[Dap](ξβ3hOrn)[ΔAla(E,3-NHCONH2)][X2]; lactam 1-C; configuration not given here)
inactive: locus YAL013W, strain DEP1, active compounds read low 0.999 | locus YAL021C, strain ccr4, active compounds read low 1.01 | locus YAL026C, strain drs2, active compounds read low 0.994 | locus YAL030W, strain snc1, active compounds read low 1.03 | locus YBL061C, strain skt5, active compounds read low 1.02 | locus YBR009C, strain hhf1, active compounds read low 0.975 | locus YBR021W, strain FUR4, active compounds read low 0.997 | locus YBR023C, strain chs3, active compounds read low 1.01 | locus YBR171W, strain sec66, active compounds read low 1.02 | locus YBR229C, strain ROT2, active compounds read low 1.01 | locus YBR231C, strain swc5, active compounds read low 1.05 | locus YBR279W, strain paf1, active compounds read low 1.01 | locus YCL011C, strain gbp2, active compounds read low 0.984 | locus YCL016C, strain dcc1, active compounds read low 0.989 | locus YCL029C, strain bik1, active compounds read low 1.03 | locus YCL069W, strain vba3, active compounds read low 1.01 | locus YCR088W, strain abp1, active compounds read low 1.02 | locus YDL005C, strain med2, active compounds read low 0.994 | locus YDL035C, strain GPR1, active compounds read low 1.01 | locus YDL040C, strain nat1, active compounds read low 1.01 | locus YDL074C, strain BRE1, active compounds read low 1.02 | locus YDL101C, strain DUN1, active compounds read low 1 | locus YDL185W, strain tfp1, active compounds read low 1.03 | locus YDL192W, strain arf1, active compounds read low 0.998 | locus YDR001C, strain nth1, active compounds read low 0.999 | locus YDR069C, strain doa4, active compounds read low 1.03 | locus YDR101C, strain arx1, active compounds read low 1.02 | locus YDR137W, strain rgp1, active compounds read low 0.991 | locus YDR159W, strain sac3, active compounds read low 0.975 | locus YDR162C, strain NBP2, active compounds read low 1.01 | locus YDR195W, strain ref2 1.05 | locus YDR297W, strain sur2, active compounds read low 1.03 | locus YDR318W, strain mcm21, active compounds read low 1.02 | locus YDR334W, strain swr1, active compounds read low 1 | locus YDR335W, strain msn5, active compounds read low 1.02 | locus YDR388W, active compounds read low 1.01 | locus YDR392W, strain spt3, active compounds read low 0.928 | locus YDR502C, strain sam2, active compounds read low 1.01 | locus YEL003W, strain gim4, active compounds read low 1.04 | locus YEL037C, strain rad23, active compounds read low 1.02 | locus YEL061C, strain CIN8 (second series), active compounds read low 1.02 | locus YEL061C, strain CIN8, active compounds read low 0.997 | locus YER015W, strain faa2, active compounds read low 1.01 | locus YER016W, strain bim1, active compounds read low 0.993 | locus YER110C, active compounds read low 1.02 | locus YER111C, strain swi4, active compounds read low 0.999 | locus YER155C, strain BEM2 (second series), active compounds read low 1 | locus YER155C, strain BEM2, active compounds read low 1 | locus YER167W, strain BCK2, active compounds read low 0.996 | locus YFR010W, strain ubp6, active compounds read low 1.05 | locus YGL078C, strain dbp3, active compounds read low 1.02 | locus YGL086W, strain mad1, active compounds read low 0.997 | locus YGL167C, strain pmr1, active compounds read low 1.02 | locus YGL173C, strain kem1, active compounds read low 1.04 | locus YGL227W, strain vid30, active compounds read low 1.01 | locus YGL240W, strain doc1, active compounds read low 1.06 | locus YGL248W, strain PDE1, active compounds read low 1.01 | locus YGL253W, strain hxk2, active compounds read low 0.984 | locus YGR078C, strain PAC10, active compounds read low 1.01 | locus YGR135W, strain pre9, active compounds read low 1.04 | locus YGR229C, strain SMI1, active compounds read low 1.02 | locus YGR252W, strain gcn5, active compounds read low 0.993 | locus YHR013C, strain ard1, active compounds read low 1.03 | locus YHR027C, strain rpn1, active compounds read low 1.01 | locus YHR030C, strain SLT2, active compounds read low 1 and 1.03 | locus YHR079C, strain IRE1 (second series), active compounds read low 1.02 | locus YHR079C, strain IRE1, active compounds read low 1.03 | locus YHR094C, strain hxt1, active compounds read low 1.01 | locus YHR129C, strain ARP1, active compounds read low 0.999 | locus YHR142W, strain chs7, active compounds read low 1.01 | locus YHR200W, strain rpn10, active compounds read low 1.02 | locus YIL066C, strain RNR3, active compounds read low 1.01 | locus YIL073C, strain SPO22, active compounds read low 1.08 | locus YIL125W, strain kgd1, active compounds read low 1.01 | locus YIR030C, strain dcg1, active compounds read low 1.01 | locus YJL092W, strain hpr5, active compounds read low 1.03 | locus YJL095W, strain BCK1 (second series), active compounds read low 1.03 | locus YJL095W, strain BCK1, active compounds read low 1.01 and 1.04 | locus YJL115W, strain asf1, active compounds read low 1.02 | locus YJL129C, strain trk1, active compounds read low 1.01 | locus YJL134W, strain LCB3, active compounds read low 1.01 | locus YJL154C, strain vps35, active compounds read low 1.01 | locus YJL164C, strain tpk1, active compounds read low 1 | locus YJL166W, strain qcr8, active compounds read low 1.04 | locus YJL168C, strain set2, active compounds read low 1.01 | locus YJL187C, strain SWE1 (second series), active compounds read low 1.01 | locus YJR043C, strain POL32, active compounds read low 1.01
